From PubChem BioAssay (EPA / NIEHS)
More than one record can exist for a structure, and the calls need not agree. The source made the active and inactive calls. Rule for the calls: active = hit-call score of the fitted dose curve at least 0.9, where 1 is the maximum; inactive = score below 0.9.

read-out: Monocyte Chemoattractant Protein-1 (MCP1), CCL2 (gene 6347); test: BSK_SAg_MCP1: BioMAP Diversity Plus: SAg Assay for Monocyte Chemoattractant Protein-1 (MCP1) Biomarker Activity (AID 2283090); conditions: primary human HUVEC with PBMC; actives raise or lower the signal
How it was run: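 MCP-1 levels in the endothelial–PBMC SAg co-culture were quantified by ELISA at 24 h post-dosing; both increases and decreases versus DMSO scored. Cytotoxicity monitored by SRB total protein in parallel cultures.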

Chain of E-selectin (Homo sapiens) (P16581 whole entry, looked up): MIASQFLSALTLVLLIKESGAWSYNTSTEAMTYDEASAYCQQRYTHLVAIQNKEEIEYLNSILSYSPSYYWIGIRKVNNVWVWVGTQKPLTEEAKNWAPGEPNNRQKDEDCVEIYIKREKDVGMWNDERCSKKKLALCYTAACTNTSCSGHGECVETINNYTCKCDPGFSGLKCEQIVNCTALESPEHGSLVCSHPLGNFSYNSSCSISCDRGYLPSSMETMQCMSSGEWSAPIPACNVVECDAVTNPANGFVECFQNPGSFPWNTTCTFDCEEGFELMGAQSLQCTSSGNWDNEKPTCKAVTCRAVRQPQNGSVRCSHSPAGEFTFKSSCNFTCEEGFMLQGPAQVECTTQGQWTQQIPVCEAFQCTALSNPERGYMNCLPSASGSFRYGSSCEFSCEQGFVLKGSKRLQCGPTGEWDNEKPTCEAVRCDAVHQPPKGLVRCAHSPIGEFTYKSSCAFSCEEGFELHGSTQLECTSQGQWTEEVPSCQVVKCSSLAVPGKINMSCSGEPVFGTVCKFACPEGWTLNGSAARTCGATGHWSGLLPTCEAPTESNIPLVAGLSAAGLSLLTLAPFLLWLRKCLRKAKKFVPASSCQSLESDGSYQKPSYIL

Row | Compound | outcome | AC50
1 | CNC(=O)Oc1cccc(N=CN(C)C)c1 | inactive | 
2 | CCc1ccc(C(=O)NN(C(=O)c2cc(C)cc(C)c2)C(C)(C)C)cc1 | inactive | 
3 | CC(C)(C)C(O)C(Oc1ccc(Cl)cc1)n1cncn1 (stereo not given) | inactive | 
4 | CCC(C)(NC(=O)c1cc(Cl)c(C)c(Cl)c1)C(=O)CCl (stereo not given) |  | 10.3 µM (active)
5 | COC(=O)c1ccccc1S(=O)(=O)NC(=O)Nc1nc(C)nc(OC)n1 | inactive | 
6 | COC(=O)c1ccccc1CS(=O)(=O)NC(=O)Nc1nc(OC)cc(OC)n1 | inactive | 
7 | O=C(O)COc1ccc(Cl)cc1Cl | inactive | 
8 | CCC(C)(C)C(=O)OC1=C(c2ccc(Cl)cc2Cl)C(=O)OC12CCCCC2 |  | 16.7 µM (active)
9 | CCN(CC)C(=O)SCc1ccc(Cl)cc1 | inactive | 
10 | COc1cc(OC)nc(NC(=O)NS(=O)(=O)c2cc(NC=O)ccc2C(=O)N(C)C)n1 | inactive | 
11 | O=C(O)C(F)(F)C(F)(F)C(F)(F)C(F)(F)C(F)(F)C(F)(F)C(F)(F)F | inactive | 
12 | O=C(NC(=O)c1c(F)cccc1F)Nc1ccc(OC(F)(F)C(F)OC(F)(F)F)c(Cl)c1 (stereo not given) |  | 32.2 µM (active)
13 | N#CN | inactive | 
14 | Clc1ccccc1-c1nnc(-c2ccccc2Cl)nn1 | inactive | 
15 | CCOc1nc(NC)nc(NC(=O)NS(=O)(=O)c2ccccc2C(=O)OC)n1 | inactive | 
16 | COP(=S)(OC)Oc1ccc(SC)c(C)c1 | inactive | 
17 | [2H]C1([2H])[n+]2ccccc2-c2cccc[n+]2C1([2H])[2H] | inactive | 
18 | C#CCN1C(=O)COc2cc(F)c(N3C(=O)C4=C(CCCC4)C3=O)cc21 | inactive | 
19 | CC(C)OC(=O)Nc1cccc(Cl)c1 | inactive | 
20 | Oc1cc(Cl)ccc1Oc1ccc(Cl)cc1Cl |  | 12.5 µM (active) [middle of 4 runs]
21 | Cc1[nH]c(=O)n(C(C)(C)C)c(=O)c1Cl |  | 5.42 µM (active)
22 | CCS(=O)(=O)c1cccnc1S(=O)(=O)NC(=O)Nc1nc(OC)cc(OC)n1 | inactive | 
23 | ClC1C(Cl)C(Cl)C(Cl)C(Cl)C1Cl (stereo not given) | inactive | 
24 | Cc1cc(C)nc(NC(=O)NS(=O)(=O)c2ccccc2C(=O)OC2COC2)n1 | inactive | 
25 | CCC(C)Nc1c([N+](=O)[O-])cc(C(C)(C)C)cc1[N+](=O)[O-] (stereo not given) | inactive | 
26 | O=S(=O)(O)C(F)(F)C(F)(F)C(F)(F)C(F)(F)C(F)(F)C(F)(F)C(F)(F)C(F)(F)F | inactive | 

read-out: E-selectin (Homo sapiens) (UniProt P16581); test: BSK_SAg_Eselectin: BioMAP Diversity Plus: SAg Assay for Eselectin Biomarker Activity (AID 2283091); conditions: primary human HUVEC with PBMC; actives raise or lower the signal
How it was run: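 Cell-surface E-selectin is read by ELISA at 24 h in the SAg co-culture of HUVEC and PBMC. Curves are fitted in both directions relative to DMSO. Parallel SRB total-protein staining tracks overt toxicity.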

Row | Compound | AC50 | outcome
27 | CNC(=O)Oc1cccc(N=CN(C)C)c1 | 18.7 µM (active) | 
28 | CCc1ccc(C(=O)NN(C(=O)c2cc(C)cc(C)c2)C(C)(C)C)cc1 | 9.03 µM (active) | 
29 | CC(C)(C)C(O)C(Oc1ccc(Cl)cc1)n1cncn1 (stereo not given) | 12.9 µM (active) | inactive
30 | CCC(C)(NC(=O)c1cc(Cl)c(C)c(Cl)c1)C(=O)CCl (stereo not given) | 7.45 µM (active) | 
31 | COC(=O)c1ccccc1S(=O)(=O)NC(=O)Nc1nc(C)nc(OC)n1 |  | inactive
32 | COC(=O)c1ccccc1CS(=O)(=O)NC(=O)Nc1nc(OC)cc(OC)n1 |  | inactive
33 | O=C(O)COc1ccc(Cl)cc1Cl |  | inactive
34 | CCC(C)(C)C(=O)OC1=C(c2ccc(Cl)cc2Cl)C(=O)OC12CCCCC2 | 11.5 µM (active) | 
35 | CCN(CC)C(=O)SCc1ccc(Cl)cc1 |  | inactive
36 | COc1cc(OC)nc(NC(=O)NS(=O)(=O)c2cc(NC=O)ccc2C(=O)N(C)C)n1 |  | inactive
37 | O=C(O)C(F)(F)C(F)(F)C(F)(F)C(F)(F)C(F)(F)C(F)(F)C(F)(F)F |  | inactive
38 | O=C(NC(=O)c1c(F)cccc1F)Nc1ccc(OC(F)(F)C(F)OC(F)(F)F)c(Cl)c1 (stereo not given) | 9.18 µM (active) | 
39 | N#CN |  | inactive
40 | Clc1ccccc1-c1nnc(-c2ccccc2Cl)nn1 |  | inactive
41 | CCOc1nc(NC)nc(NC(=O)NS(=O)(=O)c2ccccc2C(=O)OC)n1 |  | inactive
42 | COP(=S)(OC)Oc1ccc(SC)c(C)c1 | 33.6 µM (active) | 
43 | [2H]C1([2H])[n+]2ccccc2-c2cccc[n+]2C1([2H])[2H] |  | inactive
44 | C#CCN1C(=O)COc2cc(F)c(N3C(=O)C4=C(CCCC4)C3=O)cc21 | 16.3 µM (active) | 
45 | CC(C)OC(=O)Nc1cccc(Cl)c1 |  | inactive
46 | Oc1cc(Cl)ccc1Oc1ccc(Cl)cc1Cl | 12.7 µM (active) [middle of 4 runs] | 
47 | Cc1[nH]c(=O)n(C(C)(C)C)c(=O)c1Cl | 20 µM (active) | 
48 | CCS(=O)(=O)c1cccnc1S(=O)(=O)NC(=O)Nc1nc(OC)cc(OC)n1 |  | inactive
49 | ClC1C(Cl)C(Cl)C(Cl)C(Cl)C1Cl (stereo not given) |  | inactive
50 | Cc1cc(C)nc(NC(=O)NS(=O)(=O)c2ccccc2C(=O)OC2COC2)n1 |  | inactive
51 | CCC(C)Nc1c([N+](=O)[O-])cc(C(C)(C)C)cc1[N+](=O)[O-] (stereo not given) | 11.9 µM (active) | 
52 | O=S(=O)(O)C(F)(F)C(F)(F)C(F)(F)C(F)(F)C(F)(F)C(F)(F)C(F)(F)C(F)(F)F | 20 µM (active) | inactive

read-out: Monokine induced gamma interferon (MIG), CXCL9 (gene 4283); test: BSK_SAg_MIG: BioMAP Diversity Plus: SAg Assay for Monokine induced gamma interferon (MIG) Biomarker Activity (AID 2283092); conditions: primary human HUVEC with PBMC; actives raise or lower the signal
How it was run: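 HUVEC plus human PBMC co-culture, chemicals dosed and MIG (CXCL9) quantified by ELISA at 24 h. Bidirectional curve fitting against DMSO as negative control and baseline, so both gain and loss of signal count as activity.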

Row | Compound | outcome | AC50
53 | CNC(=O)Oc1cccc(N=CN(C)C)c1 | inactive | 
54 | CCc1ccc(C(=O)NN(C(=O)c2cc(C)cc(C)c2)C(C)(C)C)cc1 | inactive | 
55 | CC(C)(C)C(O)C(Oc1ccc(Cl)cc1)n1cncn1 (stereo not given) | inactive | 
56 | CCC(C)(NC(=O)c1cc(Cl)c(C)c(Cl)c1)C(=O)CCl (stereo not given) |  | 10.5 µM (active)
57 | COC(=O)c1ccccc1S(=O)(=O)NC(=O)Nc1nc(C)nc(OC)n1 | inactive | 
58 | COC(=O)c1ccccc1CS(=O)(=O)NC(=O)Nc1nc(OC)cc(OC)n1 | inactive | 
59 | O=C(O)COc1ccc(Cl)cc1Cl | inactive | 
60 | CCC(C)(C)C(=O)OC1=C(c2ccc(Cl)cc2Cl)C(=O)OC12CCCCC2 |  | 21.3 µM (active)
61 | CCN(CC)C(=O)SCc1ccc(Cl)cc1 | inactive | 
62 | COc1cc(OC)nc(NC(=O)NS(=O)(=O)c2cc(NC=O)ccc2C(=O)N(C)C)n1 | inactive | 
63 | O=C(O)C(F)(F)C(F)(F)C(F)(F)C(F)(F)C(F)(F)C(F)(F)C(F)(F)F | inactive | 
64 | O=C(NC(=O)c1c(F)cccc1F)Nc1ccc(OC(F)(F)C(F)OC(F)(F)F)c(Cl)c1 (stereo not given) | inactive | 
65 | N#CN | inactive | 
66 | Clc1ccccc1-c1nnc(-c2ccccc2Cl)nn1 | inactive | 
67 | CCOc1nc(NC)nc(NC(=O)NS(=O)(=O)c2ccccc2C(=O)OC)n1 | inactive | 
68 | COP(=S)(OC)Oc1ccc(SC)c(C)c1 | inactive | 
69 | [2H]C1([2H])[n+]2ccccc2-c2cccc[n+]2C1([2H])[2H] | inactive | 
70 | C#CCN1C(=O)COc2cc(F)c(N3C(=O)C4=C(CCCC4)C3=O)cc21 | inactive | 
71 | CC(C)OC(=O)Nc1cccc(Cl)c1 | inactive | 
72 | Oc1cc(Cl)ccc1Oc1ccc(Cl)cc1Cl |  | 15.8 µM (active) [middle of 4 runs]
73 | Cc1[nH]c(=O)n(C(C)(C)C)c(=O)c1Cl | inactive | 
74 | CCS(=O)(=O)c1cccnc1S(=O)(=O)NC(=O)Nc1nc(OC)cc(OC)n1 | inactive | 
75 | ClC1C(Cl)C(Cl)C(Cl)C(Cl)C1Cl (stereo not given) | inactive | 
76 | Cc1cc(C)nc(NC(=O)NS(=O)(=O)c2ccccc2C(=O)OC2COC2)n1 | inactive | 
77 | CCC(C)Nc1c([N+](=O)[O-])cc(C(C)(C)C)cc1[N+](=O)[O-] (stereo not given) | inactive | 
78 | O=S(=O)(O)C(F)(F)C(F)(F)C(F)(F)C(F)(F)C(F)(F)C(F)(F)C(F)(F)C(F)(F)F | inactive | 
